Experimental findings from PubChem BioAssay (Tox21) are described below.

A number with no mark means an inactive call. Inconclusive results are not listed. Activity calls are given as the source filed them. Unless noted, the call rests on the fitted dose curve; in most records, active means well fitted curve in the direction sought with a large enough effect in the repeat runs; inconclusive means weak or mixed curves; inactive means no such curve, though single readings can be large; an effect the other way counts as inactive or inconclusive.

The nature of assay [1]: qHTS RealTime-Glo MT Cell Viability Assay in HEK293 cells - 0 hour (AID 1224880). Further: top concentration of the series differs between compounds; nearly all actives have a fitted effect of over 45% in size. Put shortly: (§1)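 Nonlytic bioluminescent viability monitoring. HEK293 at 600 cells/well with reagent; 5 h settle; compound transfer by pintool; plates held at 37 C and read at set time points.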
A short description of assay [2]: A CellTox Green Cytotoxicity Assay to monitor cytotoxicity in HEK293 cells - 32 hour (AID 1224881). Further: nearly all actives have a fitted effect of over 40% in size. Further: potency means the concentration at half of the fitted maximal effect. Summed up: (§2)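 Cytotoxicity was tracked continuously in HEK293 cells by a DNA-binding dye excluded from viable cells. Compounds were transferred in DMSO 5 h after seeding; fluorescence was recorded at intervals up to 40 h.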
Assay [3] is described as follows: A CellTox Green Cytotoxicity Assay to monitor cytotoxicity in HepG2 cells - 0 hour (AID 1224882). Further: nearly all actives have a fitted effect of over 35% in size. Put shortly:
(§3)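 Real-time, homogeneous cytotoxicity readout: dead-cell DNA staining by CellTox Green in HepG2 monolayers, fluorescence measured at timed intervals up to 40 h of continuous compound exposure.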

A short description of assay [4]: A CellTox Green Cytotoxicity Assay to monitor cytotoxicity in HEK293 cells - 8 hour (AID 1224884). Further: nearly all actives have a fitted effect of over 35% in size. Summed up: as §2
Assay [5] in a line: qHTS RealTime-Glo MT Cell Viability Assay in HepG2 cells - 16 hour (AID 1224885). Further: nearly all actives have a fitted effect of over 50% in size. Summed up:
(§4)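 HepG2 cells (600/well) were dispensed with RealTime-Glo reagents, incubated 5 h at 37 °C, then treated with compounds in DMSO for up to 40 h. Nonlytic NanoLuc luminescence reflecting viable cells was read at each stated time point.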
For orientation: In qHTS, concentration-response curves come from the screen itself.

Assay [6] can be described thus: qHTS RealTime-Glo MT Cell Viability Assay in HEK293 cells - 24 hour (AID 1224886). Further: top concentration of the series differs between compounds; nearly all actives have a fitted effect of over 50% in size. Summed up:
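HEK293 cells seeded with NanoLuc/prosubstrate reagent, rested 5 h at 37 C, then dosed and kept at 37 C up to 40 h. Nonlytic real-time luminescence from viable cells read at 0, 8, 16, 24, 32 and 40 h.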

Assay [7] in a line: qHTS RealTime-Glo MT Cell Viability Assay in HEK293 cells - 8 hour (AID 1224887). Further: top concentration of the series differs between compounds; nearly all actives have a fitted effect of over 50% in size. Put shortly: as §1
The nature of assay [8]: A CellTox Green Cytotoxicity Assay to monitor cytotoxicity in HEK293 cells - 16 hour (AID 1224888). Further: nearly all actives have a fitted effect of over 35% in size. Put shortly: as §2
A short description of assay [9]: qHTS RealTime-Glo MT Cell Viability Assay in HepG2 cells - 0 hour (AID 1224889). Further: nearly all actives have a fitted effect of over 50% in size. Summed up: as §4
A short description of assay [10]: A CellTox Green Cytotoxicity Assay to monitor cytotoxicity in HepG2 cells - 8 hour (AID 1224890). Further: nearly all actives have a fitted effect of over 45% in size. Put shortly: as §3
Assay [11] can be described thus: qHTS assay to identify small molecule antagonists of the estrogen receptor alpha (ER-alpha) signaling pathway using the BG1 cell line in the presence of 0.1 nM 17-beta-estradiol - cell viability counter screen (AID 1259241). Further: nearly all actives have a fitted effect of over 40% in size. Summed up: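 VM7Luc4E2 cells (endogenous full-length ER-alpha, 4xERE-luciferase), cultured 5 days in charcoal-stripped serum, exposed to compounds with 0.1 nM 17beta-estradiol (final) for 22 hr at 37C. Viability read in same wells as live-cell protease fluorescence after 30 min.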

Assay [12] can be described thus: qHTS assay to identify small molecule antagonists of the androgen receptor (AR) signaling pathway using the MDA cell line in the presence of 0.5 nM R1881 - cell viability counter screen (AID 1259242). Further: nearly all actives have a fitted effect of over 45% in size. Put shortly: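 Cytotoxicity toward MDA-kb2 cells is measured by CellTiter-Fluor live-cell protease fluorescence after 16 hr compound exposure at 37C in the presence of 0.5 nM R1881 stimulator.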

Assay [13] can be described thus: qHTS assay to identify small molecule phospholipidosis (PLD) inducers (AID 1259344; active means well fitted curve in the direction sought with a large enough effect; an effect the other way counts as inactive or inconclusive). Summed up:
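Fluorescent phospholipid staining (LipidTOX Red) measured by automated microscopy in fixed HepG2 cells after 24 h treatment; nuclei counterstained with Hoechst 33342; amiodarone as reference inducer.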

Assay [14] is described as follows: qHTS assay to identify small molecule HDAC inhibitors (AID 1259364). Further: nearly all actives have a fitted effect of over 45% in size. Further: potency means the concentration at half of the fitted maximal effect. Summed up:
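Homogeneous cell-based luminescent assay of endogenous class I/II HDAC activity; HCT-116 cells, 2 h compound exposure, 30 min HDAC-Glo development at RT.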

Assay [15] is described as follows: qHTS assay to identify small molecule HDAC inhibitors - cell viability counter screen (AID 1259365). Put shortly: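 Wild-type HCT-116 cells, 1,500/well, cultured overnight, then compound-treated 2 h at 37 C. Viability measured as ATP luminescence with CellTiter-Glo after 30 min at room temperature.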
A short description of assay [16]: qHTS assay to identify small molecule agonists of the sonic hedgehog signaling (Shh) pathway - cell viability counter screen (AID 1259366). Further: nearly all actives have a fitted effect of over 50% in size. Put shortly: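 NIH/3T3-derived Gli1-Luc reporter cells, 2,000 per well, received compound after 4 h and were treated about 23 h at 37C. Viability measured in the same wells by CellTiter-Fluor fluorescence after 1 h.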
Assay [17] can be described thus: qHTS assay to identify small molecule antagonists of the sonic hedgehog signaling (Shh) pathway - cell viability counter screen (AID 1259367). Further: nearly all actives have a fitted effect of over 55% in size. Summed up: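 Using CellTiter-Fluor, viability of Gli1-Luc reporter 3T3 cells is read by fluorescence in the wells used for the Shh luciferase assay. Treatment lasts 23 hr with conditioned medium, then reagent 1 hr at 37C.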

For assay [18], the target named is Estrogen receptor (Homo sapiens) (UniProt P03372). Description: qHTS assay to identify small molecule antagonists of the estrogen receptor alpha (ER-alpha) signaling pathway using the BG1 cell line in the presence of 0.1 nM 17-beta-estradiol (AID 1259244). Further: nearly all actives have a fitted effect of over 50% in size. Summed up: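 After 5 days in hormone-depleted medium (charcoal-stripped serum, no phenol red), VM7Luc4E2 cells were seeded, incubated 24 h, then co-treated with compound and 0.1 nM (final) estradiol for 22 h before luminescence detection.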
Estrogen receptor (Homo sapiens), sequence (P03372 whole entry, looked up): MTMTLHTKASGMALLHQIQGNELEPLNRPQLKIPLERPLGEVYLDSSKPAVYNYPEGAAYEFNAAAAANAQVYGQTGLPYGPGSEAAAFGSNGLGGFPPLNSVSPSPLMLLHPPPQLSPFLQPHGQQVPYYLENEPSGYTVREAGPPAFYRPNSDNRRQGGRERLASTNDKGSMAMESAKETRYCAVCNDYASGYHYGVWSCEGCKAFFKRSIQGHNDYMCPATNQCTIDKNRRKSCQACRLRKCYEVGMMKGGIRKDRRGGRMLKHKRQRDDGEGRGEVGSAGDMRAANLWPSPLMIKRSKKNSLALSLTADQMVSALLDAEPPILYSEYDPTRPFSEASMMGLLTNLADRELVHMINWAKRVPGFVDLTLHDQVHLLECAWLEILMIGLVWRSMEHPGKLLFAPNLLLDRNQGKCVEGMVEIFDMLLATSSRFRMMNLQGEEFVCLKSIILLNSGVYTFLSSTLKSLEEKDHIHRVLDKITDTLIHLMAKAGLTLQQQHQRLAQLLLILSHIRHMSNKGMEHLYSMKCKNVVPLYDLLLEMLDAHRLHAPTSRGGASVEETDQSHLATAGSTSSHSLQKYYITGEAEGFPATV

A short description of assay [19]: A CellTox Green Cytotoxicity Assay to monitor cytotoxicity in HepG2 cells - 32 hour (AID 1224883). Further: nearly all actives have a fitted effect of over 50% in size. Put shortly: as §3

In the case of `CC(C)(C)C(O)/C=C/c1ccc2c(c1)OCO2` (centres undefined), the Potency entry in assay [1], in assay [2], in assay [3], in assay [4], in assay [5] and in assay [6] was “inactive” in each case. Also, the Potency result in [7], in assay [8], in assay [9], in assay [10], in assay [11] and in [12] was “inactive” in each case. Further, the Potency result in assay [13], in assay [14], in [15], in assay [16] and in [17] was “inactive” each time.
Turning to `Nc1nc(-c2ccc([N+](=O)[O-])cc2)cs1`, the Potency entry in [1], in assay [2], in assay [3], in assay [4], in [5] and in [6] was “inactive” throughout. The Potency result in [7], in assay [8], in [9], in [10], in assay [11] and in [12] was “inactive” in each case. Moreover, the Potency result in [15], in assay [16] and in assay [17] was “inactive” throughout. Also, in assay [14], the Potency was 12.3 µM (active).
Turning to `COc1ccc(-n2nc(C(F)F)cc2-c2ccc(S(C)=O)cc2)cc1` (centres undefined), the Potency result in assay [1], in assay [2], in [3], in assay [4], in assay [5] and in assay [6] was “inactive” each time. The Potency entry in assay [7], in assay [8], in assay [9], in assay [10], in assay [11] and in assay [12] was “inactive” in each case. The Potency entry in [14], in [15], in assay [16] and in assay [17] was “inactive” throughout.
With `CC(C)(C)CCCCCCOC(=O)c1ccccc1C(=O)OCCCCCCC(C)(C)C`, the Potency entry in assay [1], in assay [2], in assay [3], in [4], in assay [5] and in [6] was “inactive” in each case. In addition, the Potency entry in assay [7], in assay [8], in assay [9], in [10], in [11] and in assay [12] was “inactive” each time. Besides, the Potency entry in assay [18], in assay [14], in [15], in assay [16] and in assay [17] was “inactive” each time.
Consider `Cc1ccc2nc(N)[nH]c(=O)c2c1Sc1ccncc1`, for which the Potency result in assay [1], in assay [2], in assay [3], in [19], in assay [4] and in assay [6] was “inactive” in each case. In addition, the Potency entry in assay [7], in assay [8], in [9], in assay [10], in assay [11] and in assay [12] was “inactive” throughout. The Potency result in assay [13], in assay [14], in [15], in [16] and in [17] was “inactive” each time.
For the compound `CCCCCCC(O)CCCCCCCCCCC(=O)OC` (centres undefined), the Potency result in [1], in assay [2], in assay [3], in assay [4], in assay [5] and in [6] was “inactive” throughout. Further, the Potency result in assay [7], in [8], in assay [9], in assay [10], in assay [11] and in assay [12] was “inactive” in each case. The Potency entry in assay [14], in [15], in assay [16] and in [17] was “inactive” throughout.
For `CCCc1nc2c(C)cc(-c3nc4ccccc4n3C)cc2n1Cc1ccc(-c2ccccc2C(=O)O)cc1`, the Potency entry in assay [1], in assay [2], in assay [3], in [19], in assay [4] and in assay [5] was “inactive” throughout. The Potency result in [8], in assay [10], in [11], in assay [12], in assay [18] and in assay [13] was “inactive” each time. Further, the Potency result in assay [14] and in assay [15] was “inactive” in each case.
As for `NC(=O)c1ccccc1[N+](=O)[O-]`, the Potency entry in assay [1], in [3], in assay [4], in [5], in assay [6] and in [7] was “inactive” each time. Further, the Potency result in assay [9], in [10], in assay [11], in [12], in assay [18] and in [14] was “inactive” throughout. In addition, the Potency entry in assay [15], in [16] and in [17] was “inactive” in each case. For the same compound, in [2], the Potency was 1.78 µM (active).
As to `COc1ccc(/C=C/C(=O)c2ccc(OC)cc2OC)cc1`, the Potency entry in assay [1], in assay [2], in assay [3], in [4], in assay [5] and in [6] was “inactive” each time. In addition, the Potency result in [8], in assay [9], in assay [10], in assay [11], in [12] and in assay [13] was “inactive” each time. Besides, the Potency result in assay [15], in [16] and in assay [17] was “inactive” in each case.
